The text below walks through data of PubChem BioAssay (NCATS).

Where “and” joins values, the source holds several entries; their conditions need not be identical. Equal values may be shown once. Inconclusive results are not listed. The source holds several records for some structures; these can differ, active in one and inactive in another. Calls of active or inactive are those of the source. The call rests on the fitted dose curve; in most records, active means well fitted activation curve with a large enough effect; inconclusive means small, poorly fitted or top-dose-only effect; inactive means no such curve, though single readings can be large or run the other way.
Potency means the concentration at half of the fitted maximal effect.

This assay deals with Cellular tumor antigen p53 (Homo sapiens) (UniProt P04637). The experiment in a line: Primary qHTS for small molecule compounds that upregulate eGFP-tagged delta133p53alpha (in N-terminal) cells. (AID 2060322). Further: nearly all actives have a fitted effect of over 75% in size.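 On activation: cells pre-induced with doxycycline then dosed without doxycycline; series mostly up to about 56 µM; 0% = DMSO vehicle and 100% = reference activator.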 As to conditions: NCI-H358 eGFP-delta133p53alpha fluorescence, 24 h; activation: stronger effect = higher value. From the text: Assay Development and Screening Technology
Cellular tumor antigen p53 (Homo sapiens), sequence (P04637 whole entry, looked up): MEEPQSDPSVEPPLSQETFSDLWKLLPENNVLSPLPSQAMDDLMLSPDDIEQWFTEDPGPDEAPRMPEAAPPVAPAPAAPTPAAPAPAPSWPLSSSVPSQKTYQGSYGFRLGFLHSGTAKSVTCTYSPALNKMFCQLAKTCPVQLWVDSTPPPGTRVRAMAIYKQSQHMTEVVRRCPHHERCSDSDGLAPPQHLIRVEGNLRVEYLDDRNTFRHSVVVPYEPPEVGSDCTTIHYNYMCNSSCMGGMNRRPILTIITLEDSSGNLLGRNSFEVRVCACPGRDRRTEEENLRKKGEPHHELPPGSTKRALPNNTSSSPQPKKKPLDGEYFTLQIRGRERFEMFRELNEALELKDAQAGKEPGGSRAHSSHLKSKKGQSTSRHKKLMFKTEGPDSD
National Center for Advancing Translational Sciences (NCATS),
National Institute of Health (NIH), Rockville, Maryland
Cellular senescence (CS) is one of the hallmarks of aging and age-related diseases. Senescent cells are characterized by an irreversible growth arrest, an increase in senescence-associated beta-galactosidase (SA-beta-gal) activity and p16INK4a expression, an activation of the DNA damage response pathways, and the emergence of a senescence-associated secretory phenotype (SASP).
Delta133p53alpha, a human/primate-specific p53 protein isoform, delays or inhibits the induction of CS and SASP in various types of human cells, including progeria-derived fibroblasts, primary normal astrocytes, and CD8+ T lymphocytes. Induction of delta133p53alpha with small molecule compounds may provide therapeutic opportunities for inhibition of senescence/SASP-associated pathologies in progeria syndromes, astrocyte-mediated neuroprotection in neurodegenerative diseases, and possibly prevention and treatment of a wider range of senescence- and aging-associated diseases.
Here we report the development and validation of a cell-based quantitative high throughput screening (qHTS) assay in 1,536-well format. This qHTS assay uses the NCI-H358 cell line with doxycycline-inducible expression of enhanced green fluorescent protein (eGFP)-tagged delta133p53alpha, which allows efficient and highly quantitative measurement of the protein levels.
PROTOCOL TABLE (as described by Inglese J, Shamu CE and Guy RK. 2007)
SEQUENCE No. (e.g., 1, 2, 3, etc.); […] (e.g., Cells, Incubation, Reagent, etc.); VALUE; DESCRIPTION.
1; Cells; 4uL; 800 doxycycline treated cells / well in doxycycline-free media, 1536-well black, clear-bottom low base Aurora microplates.
2; Compounds; 23 nL; Kalypsis pin tool (Wako) equipped with 1536-well pin heads, 5-azacytidine positive control.
3; Incubation; 24 hr; 37C, 5% CO2; 95% relative humidity.
4; Aspiration; 1x; BioTek EL406 washer dispenser (Agilent).
5; Fixing; 3.5% paraformaldehyde, BioTek EL406 washer dispenser (Agilent).
6; Washing; 1x PBS; BioTek EL406 washer dispenser (Agilent).
7; Nuclei staining; 1:1000 dilution of Hoechst 33342 (Thermofisher), BioTek EL406 washer dispenser (Agilent).
8; Incubation; 20 min; in the dark at room temperature.
9; Washing; 2x, 1x PBS (ThermoFisher), BioTek EL406 washer dispenser (Agilent).
10; Reagent; 10 uL; 1x PBS per well, sealed with clear adhesive tape.
NOTES (numbers refer to sequence numbers above).
1. NCI-H358 cells expressing eGFP-tagged delta133p53alpha were grown in T75 culture flasks and treated with doxycycline for 24h, at 10 ng/ml for eGFP-D133p53a cells (N-terminal cell) and 100 ng/ml for D133p53a-eGFP cells (C-terminal cells). Cells were trypsinized, counted using a Counted 3 Automated Cell Counter (Thermo Fisher), and diluted to a concentration of 200,000 cells/ml. A Multidrop Combi Reagent Dispenser (ThermoFisher) was used to dispense 800 cells/well in […] of doxycycline-free media, into 1536-well black/clear bottom low base plates (AuroraMicroplates).
2. After plating cells, 23 nl of compound library, DMSO vehicle control or positive control (5-azacytidine) were transferred by Pin Tool (Wako). The plate map layout was the same for each plate: (column 1) non-doxycycline treated cells + DMSO vehicle control; (column 2) doxycycline treated cells + DMSO vehicle control baseline; (column 3) doxycycline treated cells + positive control 57.5 uM final concentration 5-azacytidine; (column 4) doxycycline treated cells + serial dilution of 5-azacytidine, 16-point 1:2 titration spanning 1.8 nM to […] final concentration; (columns 5-48) doxycycline treated cells + titration of library compounds.
3. Cells were incubated at 37 °C, 5 % CO2, 95% RH with breathable metal lid for 24h.
4-10. […] After two washes, 10 ul of 1X PBS (Thermo Fisher) was dispensed to each well. Clear adhesive plate seals (VWR) were applied and plates stored at 4 °C.
11. […]
In general terms: In qHTS, concentration-response curves come from the screen itself.
For `C#CC1(O)CCC2C3CCC4=CC(=O)CCC4(C)C3CCC21C` (stereo not given), the activation was 2.51% (inactive).

In the case of `CC1C/C=C/C(O)C(O)CC/C=C/c2cc(O)cc(O)c2C(=O)O1` (stereo not given), the activation was -10.7% (inactive).

With `CN1CCC[C@@H]1Cc1c[nH]c2ccc(Nc3ncccc3[N+](=O)[O-])cc12`, the activation is -40.7% (inactive) and 3.34% (inactive).

Consider `C=C(C)[C@H]1O[C@H]2CC[C@@]3(C)[C@@](O)(CC[C@H]4[C@@H]5OC(C)(C)[C@H]6C[C@@H]7C(=C)Cc8c(Cl)cc9[nH]c(c5c9c8[C@@]76O)[C@@]43C)[C@]23O[C@@H]3[C@H]1O`, for which the activation was -8.93% (inactive).

In the case of `COC1C(O)C(C)OC(OC2C(CO)O[C@@H](O[C@@H]3CC4CCC5C(CC[C@]6(C)[C@@H](C7=CC(=O)OC7)CC[C@]56O)[C@@]4(C)[C@H](O)C3)C(O)C2O)C1O` (stereo not given in full), the Potency is 5 µM (active).

As to `CN1CCc2cccc(Cl)c2CC1`, the activation is -13.1% (inactive).

On to `COC1CCCC(C)OC(=O)Cc2cc(O)cc(O)c2C(=O)C1` (stereo not given), for which the Potency was 16.6 µM (active).

As for `CC(C)(C)NCC(O)c1ccccc1Cl` (stereo not given), the activation is 26.8% (inactive) and -4.18% (inactive).

As for `O=C1CCC[C@@H]2[C@H]3CCCN4CCC[C@@H](CN12)[C@@H]34`, the activation was 30.7% (inactive).

For `Oc1cc(Cl)ccc1Oc1ccc(Cl)cc1Cl`, the Potency was 51.4 µM (active).

Take `Nc1ccccc1C(=O)OCC(O)CO` (stereo not given): the activation is -5.02% (inactive).

On to `CN1CCc2cc(O)cc3c2[C@H]1Cc1ccc(O)c(O)c1-3`, for which the activation was -32.2% (inactive).

`C[C@]12CCC(=O)C=C1CC[C@@H]1[C@@H]2CC[C@]2(C)C(=O)CC[C@@H]12`: the activation is 7.34% (inactive).

In the case of `O=C1c2ccccc2C(=O)c2ccccc21`, the activation is 0% (inactive).

For the compound `CC(=O)OCC1=C(C(=O)O)N2C(=O)[C@@H](N)[C@H]2SC1`, the activation is 19.8% (inactive) and -5.67% (inactive).

As to `O=C1CN=C(c2cccc(Br)c2)c2oc3ccccc3c2N1`, the activation is -24.3% (inactive).

In the case of `Cc1ccccc1C1=CCN(C)CC1`, the activation is 1.67% (inactive).

With `CC1=CC2/C=C(\C)CCC(O)C3OC(C)(C)OC3CC(=O)OC23C(=O)NC(CC(C)C)C3C1C` (stereo not given), the activation is 6.87% (inactive).

Consider `NC(=O)c1ncn2c1CN=C(c1ccccc1Br)c1cc(F)ccc1-2`, for which the activation was -14.3% (inactive).

Regarding `O=C1c2ccccc2C(=O)C1C(=O)C(c1ccccc1)c1ccccc1`, the activation was 24.3% (inactive).

With `OC1(c2ccc(Cl)cc2)c2ccccc2C2=NCCN21` (stereo not given), the activation is 6.21% (inactive).

`CCC1(c2ccccc2)CCC(=O)NC1=O` (stereo not given): the activation was 4.18% (inactive).

Take `CC(C)(C)NCC(O)c1cc(Cl)c(N)c(C(F)(F)F)c1` (stereo not given): the activation is -6.21% (inactive).

As to `O=P1(N(CCCl)CCCl)NCCCO1` (stereo not given), the activation was -25.4% (inactive) and -10.4% (inactive) and -10.6% (inactive).

With `CN1CCc2cc3c(cc2[C@H]1[C@@H]1OC(=O)c2c1ccc1c2OCO1)OCO3`, the activation was -11% (inactive).

Take `C[N+]1(C)C2CCC1CC(OC(=O)c1c[nH]c3ccccc13)C2` (stereo not given): the activation was -13.4% (inactive).

With `CC1Sc2c(C(=O)O)c(=O)c3cc(F)c(N4CCNCC4)cc3n21` (stereo not given), the activation was -8.47% (inactive).

In the case of `C[CH2][Hg][S]c1ccccc1C(=O)O`, the Potency is 3.89 µM (active).

As to `COc1cc(O)c2c(c1)/C=C/C[C@@H](O)[C@@H](O)C(=O)CCC[C@H](C)OC2=O`, the activation is -12.2% (inactive).

On to `C=CCC1=C(C)C(OC(=O)C2C(C=C(C)C)C2(C)C)CC1=O` (stereo not given), for which the activation is 18.6% (inactive).

In the case of `CC[C@@H](C)[C@H]1C(=O)O[C@H](C(C)C)C(=O)N(C)[C@@H](C(C)C)C(=O)O[C@H](C(C)C)C(=O)N(C)[C@@H](C(C)C)C(=O)O[C@H](C(C)C)C(=O)N1C`, the activation was -17.6% (inactive).

For `CC(=O)OC1(c2ccccc2)CCN(CCc2ccccc2)CC1`, the activation was -10.7% (inactive).

As for `CC(=O)O[C@H]1CN2CCC1CC2`, the activation is 5% (inactive).

On to `O=C(C[C@@H]1NCCC[C@H]1O)Cn1cnc2ccccc2c1=O`, for which the Potency was 0.239 µM (active).

On to `O=c1[nH]c2ccccc2n1C1CCN(CCCC(c2ccc(F)cc2)c2ccc(F)cc2)CC1`, for which the activation is -35.4% (inactive) and the Potency was 26.9 µM (active).

Take `COC(=O)CC1CC2(C(=O)c3c(O)cccc3C2(O)C(=O)OC)C(C)O1` (stereo not given): the activation was 8.4% (inactive).

For `CCCN1CCc2cccc3c2[C@H]1Cc1ccc(O)c(O)c1-3`, the activation is -13.3% (inactive).

Regarding `O=S(=O)(F)Cc1ccccc1`, the activation is 5.78% (inactive).

In the case of `Cn1ncnc1COc1nn2c(-c3c(F)cccc3F)nnc2cc1C1CCC1`, the activation is -7.16% (inactive).
